This is part of a sample that, as a whole, favours compounds with a hit. Of some 83,000 tested, about 20% had one in any assay.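 Single-dose data. Exposure time 48 hours. Values below 10 considered active.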 A number with no mark means an inactive call. Active and inactive are the calls of the source.

Among the test systems are T-47D breast; BT-549 breast; MDA-MB-435 melanoma; HCT-116 colon; HCC-2998 colon; KM12 colon; MCF7 breast; SW-620 colon.
Holding throughout (assay): NCI-60 one-dose screen, 48 h (100 = growth as untreated, 0 = no growth, -100 = all killed)
What all share (conditions): 10 µM unless noted

Consider `c1cc(-c2nnc(SSc3ncnc4nc[nH]c34)o2)ccn1`, for which the growth in the assay on T-47D breast was 42.3%; with BT-549 breast, 51.7%; with MDA-MB-435 melanoma, 16%; in the assay on HCT-116 colon, 16.6%; in the assay with HCC-2998 colon it was 10.3%; in the assay with KM12 colon, 45.8%.
As for `O=C(S)CNC(=O)c1ccccc1`, the growth is 102% with T-47D breast; 86.2% with BT-549 breast; 104% in the assay on MDA-MB-435 melanoma; 98.7% in the assay on MCF7 breast; 87.6% with HCT-116 colon; 101% in the assay with HCC-2998 colon. In addition, in the assay with KM12 colon, the growth is 105%.
With `COc1ccc(C2C(C#N)=C(N)Oc3c2sc2c(C)cccc32)cc1` (stereo unspecified), the growth is 46.9% with T-47D breast; 25.1% with BT-549 breast; 26% with SW-620 colon; 10.8% in the assay with MCF7 breast; 13.2% in the assay with HCT-116 colon; 11% in the assay with HCC-2998 colon. The growth in the assay with KM12 colon is 11.7%.
In the case of `CC1=C([Se]CC(OC(=O)[C@@H](CSSC(C)(C)C)NC(=O)OC(C)(C)C)C(=O)NC(C)(C)C)C(=O)c2ccccc2C1=O` (stereo partly specified), the growth in the assay on T-47D breast is -50.3% (active); with BT-549 breast it was -97.8% (active); in the assay on MDA-MB-435 melanoma it was -91.2% (active); in the assay with MCF7 breast, -25.9% (active); with HCT-116 colon it was -73.8% (active); in the assay with HCC-2998 colon, -93.5% (active). Further, the growth in the assay on KM12 colon was -97.7% (active).
Consider `CC(C)n1cnc2c(Nc3cccc(Cl)c3)nc(N[C@H]3CCCC[C@@H]3N)nc21`, for which the growth was 64.8% with T-47D breast; 63% in the assay with BT-549 breast; 47.5% in the assay on MDA-MB-435 melanoma; 40.9% in the assay on MCF7 breast; 28.1% in the assay with HCT-116 colon; 23.4% in the assay on HCC-2998 colon. Also, in the assay on KM12 colon, the growth was 13.5%.
Take `CCCCCCNC(=O)Oc1ccc(/C(=C(\C)c2ccc(Cl)cc2)c2ccc(OCCN3CCCCC3)cc2)cc1`: the growth was 29.1% in the assay on T-47D breast; 64.4% with BT-549 breast; 52.6% with MDA-MB-435 melanoma; 7.75% (active) with MCF7 breast; 6.05% (active) with HCT-116 colon; 62.9% in the assay on HCC-2998 colon. Moreover, the growth with KM12 colon is 36.5%.
On to `CCOC(=O)Nc1ccc(-c2nc(-c3cccc(OC)c3)c(-c3ccnc(Br)c3)[nH]2)cc1`, for which the growth is 13% in the assay with T-47D breast; 56.1% in the assay with BT-549 breast; 46.9% in the assay with SW-620 colon; 17.3% with MCF7 breast; 25.4% in the assay on HCT-116 colon; 40.9% in the assay on HCC-2998 colon. Besides, the growth in the assay on KM12 colon was 24.7%.
In the case of `CCCCCCCCCCCCCCCCCCOc1ccc(CC(=O)OCC[N+]2(C)CCCCC2)cc1`, the growth in the assay with T-47D breast is 92.6%; in the assay with BT-549 breast it was 112%; in the assay with SW-620 colon it was 96.2%; in the assay on MCF7 breast it was 91%; in the assay on HCT-116 colon it was 57.7%; in the assay with HCC-2998 colon it was 97.4%. Besides, in the assay on KM12 colon, the growth is 101%.
Turning to `COc1ccc(-c2nc3sc(-c4ccc(Cl)cc4)cn3n2)cc1`, the growth is 54.9% in the assay with T-47D breast; 97.6% with BT-549 breast; 75% in the assay with MDA-MB-435 melanoma; 48.9% in the assay on MCF7 breast; -16.3% (active) in the assay on HCT-116 colon; 78.6% in the assay with HCC-2998 colon. The growth with KM12 colon is 54.7%.
For the molecule `CNC(C)[C@H]1CCC2C3CCC4C[C@@H](N(C)C(=O)c5ccccc5)CC[C@]4(C)C3CC[C@@]21C` (stereo partly specified), the growth is 0.208% (active) in the assay with T-47D breast; 31% in the assay with BT-549 breast; -25.6% (active) in the assay on MDA-MB-435 melanoma; -1.52% (active) in the assay on HCT-116 colon; 18.4% with HCC-2998 colon; 15.4% with KM12 colon.
Take `Cc1ccc2c(n1)C(=O)C(Cl)=C(Nc1ccccc1C(C)C)C2=O`: the growth with T-47D breast was 52.7%; with BT-549 breast it was 74.9%; in the assay with SW-620 colon it was 48.2%; with MCF7 breast it was 21.1%; with HCT-116 colon it was 25.1%; in the assay on HCC-2998 colon, 113%. Besides, the growth in the assay on KM12 colon is 88%.
`CC1=C(C)C(=O)C(Nc2cccc(C(=O)OC(C)(C)C)c2)=C(Br)C1=O`: the growth in the assay with T-47D breast was -0.52% (active); in the assay with BT-549 breast, 92.9%; in the assay with SW-620 colon, 91.3%; in the assay on MCF7 breast it was 27.1%; in the assay with HCT-116 colon, 62.3%; in the assay with KM12 colon, 99.9%.
As for `Cc1cccc2c3c(sc12)C(c1ccc(Cl)cc1)C(C#N)=C(N)O3` (stereo unspecified), the growth in the assay on T-47D breast is 45.9%; in the assay with BT-549 breast, 17.9%; in the assay on MCF7 breast, 9.7% (active); in the assay on HCT-116 colon, 14.2%; with KM12 colon, 9.62% (active).
On to `CC(C)C(=O)Nc1ccc(-c2nc(-c3cccc(OCCN4CCOCC4)c3)c(-c3ccnc(Br)c3)[nH]2)cc1`, for which the growth with T-47D breast was 39%; in the assay with BT-549 breast, 56.4%; with MCF7 breast it was 15.9%; in the assay with HCT-116 colon it was 44.5%; in the assay on HCC-2998 colon, 66.2%; in the assay with KM12 colon, 33.7%.
Regarding `Cc1ccc(-c2cnc3sc(C(=O)NCCc4ccccc4)c(C)n23)cc1`, the growth was 70% in the assay with T-47D breast; 79.5% with BT-549 breast; 91.9% in the assay on SW-620 colon; 83.2% in the assay with MCF7 breast; 95.6% with HCT-116 colon; 96.9% in the assay with HCC-2998 colon. Also, the growth in the assay on KM12 colon was 96%.
Regarding `COc1cccc(-c2nc(-c3ccc(NC(=O)C(C)C)cc3)[nH]c2-c2ccnc(Br)c2)c1`, the growth is 0.829% (active) in the assay with T-47D breast; 56.9% with BT-549 breast; 42.2% in the assay on SW-620 colon; 12.3% in the assay with MCF7 breast; 34% in the assay with HCT-116 colon; 45.7% in the assay with HCC-2998 colon. In addition, in the assay on KM12 colon, the growth was 36.4%.
Turning to `CCOC(=O)C1=C(N)Oc2c(sc3c(C)cccc23)C1c1ccc(Cl)cc1` (stereo unspecified), the growth in the assay on T-47D breast was 17.6%; in the assay with BT-549 breast it was 65.7%; in the assay with SW-620 colon, 23.7%; in the assay with MCF7 breast, 8.74% (active); with HCT-116 colon, 23.9%; with HCC-2998 colon, 49.3%. Besides, the growth with KM12 colon was 15.3%.
In the case of `Cc1cccc2c1S/C(=C/c1ccc([N+](=O)[O-])cc1)C2=O`, the growth in the assay on T-47D breast was 85%; in the assay with BT-549 breast it was 124%; in the assay with SW-620 colon it was 30.2%; in the assay with MCF7 breast, 9.54% (active); in the assay on HCT-116 colon, 17.1%; with HCC-2998 colon, 122%. Moreover, in the assay with KM12 colon, the growth is 107%.
As to `CCOC(=O)C1=C(N)Oc2c(sc3c(C)cccc23)C1c1ccc(OC)cc1` (stereo unspecified), the growth was 26% in the assay on T-47D breast; 49.6% in the assay with BT-549 breast; 20.3% in the assay with SW-620 colon; 7.65% (active) in the assay with MCF7 breast; 18.4% in the assay with HCT-116 colon; 74.4% in the assay on HCC-2998 colon. The growth with KM12 colon is 27.4%.
In the case of `COc1cccc(-c2nc(-c3ccc(NC(=O)OC(C)C)cc3)[nH]c2-c2ccnc(Br)c2)c1`, the growth in the assay on T-47D breast was 6.55% (active); in the assay with BT-549 breast, 48%; in the assay on SW-620 colon, 34.2%; in the assay with HCT-116 colon, 13.2%; with HCC-2998 colon, 39.5%; in the assay on KM12 colon, 17%.
Consider `CCOC(=O)Nc1ccc(-c2nc(-c3cccc(OCCN4CCOCC4)c3)c(-c3ccnc(Br)c3)[nH]2)cc1`, for which the growth in the assay with T-47D breast was 35.6%; with BT-549 breast it was 56.4%; in the assay with SW-620 colon it was 42.6%; in the assay on MCF7 breast, 11.6%; with HCT-116 colon, 30.9%; with HCC-2998 colon it was 38.5%. In addition, in the assay on KM12 colon, the growth is 20.2%.
As for `COc1cccc(-c2nc(-c3ccc(NS(=O)(=O)c4ccccc4)cc3)[nH]c2-c2ccnc(Br)c2)c1`, the growth is 14.2% in the assay with T-47D breast; 51.3% in the assay on BT-549 breast; 34.3% in the assay with SW-620 colon; 9.68% (active) in the assay on MCF7 breast; 17% in the assay on HCT-116 colon; 21.8% with HCC-2998 colon. Moreover, the growth with KM12 colon is 8.67% (active).
Regarding `Cc1cccc(NC2=C(Cl)C(=O)c3nc(C)ccc3C2=O)c1`, the growth in the assay on T-47D breast is -50.2% (active); with BT-549 breast, 3.34% (active); in the assay with SW-620 colon, -13.7% (active); in the assay on MCF7 breast, -57.8% (active); with HCT-116 colon it was -47.6% (active); in the assay with HCC-2998 colon it was 3.47% (active). In addition, the growth with KM12 colon is 33.5%.
Regarding `CC(C)OC(=O)Nc1ccc(-c2nc(-c3cccc(OCCN4CCOCC4)c3)c(-c3ccnc(Br)c3)[nH]2)cc1`, the growth was 31.2% in the assay on T-47D breast; 42.1% in the assay with BT-549 breast; 19.9% with SW-620 colon; -9.12% (active) with MCF7 breast; 22.3% with HCT-116 colon; 29.4% with HCC-2998 colon. Besides, the growth in the assay on KM12 colon is 10.4%.

(Values after PubChem BioAssay (NCI).)
